Data as given in the supplement of paper PMC10105736.
Unmarked numbers belong to inactive results.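 Rule for the calls: active = MAPPIT score above the 99th percentile of random reference set scores in the same batch; inactive = at or below it.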

Legend:
Experiment in all cases: MAPPIT interaction score (arbitrary units); higher = stronger binary interaction signal, active = hit call of the paper
CG12253 = conditions: MAPPIT configuration: N-C; pair source set: screen_3
Hsp70Aa = conditions: MAPPIT configuration: N-N; pair source set: Lit-BS-16
CG11961 = conditions: MAPPIT configuration: N-N; pair source set: Lit-BS-16
CG12607 = conditions: MAPPIT configuration: N-N; pair source set: Lit-BS-16
noc = conditions: MAPPIT configuration: N-N; pair source set: Curagen_high_conf
CG12307 = conditions: MAPPIT configuration: N-C; pair source set: screen_3
CG5151 = conditions: MAPPIT configuration: N-N; pair source set: Curagen_high_conf
Npl4 = conditions: MAPPIT configuration: N-N; pair source set: Finley_Y2H
PAN3 = conditions: MAPPIT configuration: N-N; pair source set: Finley_Y2H
Sxl = conditions: MAPPIT configuration: N-N; pair source set: Finley_Y2H
mxt = conditions: MAPPIT configuration: N-N; pair source set: screen_1
CG12268 = conditions: MAPPIT configuration: N-N; pair source set: DPIM
mub = conditions: MAPPIT configuration: N-N; pair source set: DPIM
CG30324 = conditions: MAPPIT configuration: N-C; pair source set: screen_3
en = conditions: MAPPIT configuration: N-C; pair source set: screen_4
CG12155 = conditions: MAPPIT configuration: N-N; pair source set: Lit-BS-16
Ravus = conditions: MAPPIT configuration: N-N; pair source set: screen_1
CG12112 = conditions: MAPPIT configuration: N-N; pair source set: RRS
CG11983 = conditions: MAPPIT configuration: N-N; pair source set: screen_1
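Note: HEK293T cells with Epo stimulation, STAT-responsive firefly luciferase reporter, fold induction versus unstimulated cells divided by the larger fold induction of two negative controls lacking either bait or prey.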

B1: Sry-alpha (protein)
chain: MEQLLAQLHTCSELIAEGYSSTGNIGWLNEFCATFLDFASDLKARLPEVAPSGANLDVETIFLCLTQVVTCITHLERTISMEAPHMTRQHFLDRLDWCLRRLLVSLTQLEGNVTPVKNLEDHSFVELMDLALDHLDDYMEKLAQQRNNSLHILEESFTEDTYQLASIVNHIVRHALAFANVAIHSDKKALTALCETLLAECATFHEEAGEPNSGHRKLEALSLERALYALESFLNEALLHLLFVSLIDLENASVEKLKDALQRDPAGAQELISAFDTNMDRIQQIGVLAIAFSQDIKTKTIVRSCLASLESLDACIVPALQLPESTSSAHHAEVLQEHFNQELLIFRNVIHEIIDSCSLINNYLDMLGERIHVQDKSHLKLIVQRGGVVVDHFRLPVNYSGLSEDGKRVHKDLILILRECQAVVNLDVPVDPKRIVKRLKILYSVLAKLRDLICRDNLEPDSSVASEAQVPSSATRTFVRSSRSFGKRHRSFVKQTGNCSVFGPQDSLAESGHSESDLISFQITEILRLD
MAPPIT interaction score (CG12253): 0.332
MAPPIT interaction score (Hsp70Aa): 3.5 (active)

B2: Sod3 (protein)
chain: MMQYLVVSLALCATICSAAQTRNMPIQAIAYLIGPVQSDNTQVKGNVTFTQNDCGQNVHVRVQLEGLKEGKHGFHIHEKGDLTNGCISMGAHYNPDKVDHGGPDHEVRHVGDLGNLEANSTGIIDVTYTDQVITLTGKLGIIGRGVVVHELEDDLGLGNHTDSKKTGNAGGRIACGVIGIK
MAPPIT interaction score (CG11961): -0.0996
MAPPIT interaction score (CG12607): 0.262
MAPPIT interaction score (noc): 0.249

B3: CycG (protein)
chain: MSVPVRYSSAAAEYAAEVDCELESTLQQQQQLHLQQQYEQYQHYQYQREQDIAYYCQLQAARQQEQLMQQRTSMSSSVMPGLALPQDHQDHPAALLNGPHNNNIGLAMDAHSINAILVDDEQPSTSAQAAAAAAASAGGSAGAGSGSGLGGAIGGGKLANGINRNAEMPTDWMRIADEGRYGTPGAAGLEYQKYEQQQQLEDLAESEAGAVGGASNNNGESSSSLKKLEDQLHALTSDELYETLKEYDVLQDKFHTVLLLPKESRREVTAGGRDGSAYVLRCLKMWYELPSDVLFSAMSLVDRFLDRMAVKPKHMACMSVASFHLAIKQLDLKPIPAEDLVTISQCGCTAGDLERMAGVIANKLGVQMGHAPITSVSYLRIYYALFRNLAKEIGGDFFKFYQQLIKLEELENRLEILMCDVKTTVITPSTLALVLICLHLDFHIKESYTRGSPELKHVFEYILFLQQYMRIPDRVFTCGFSIVSGILSHYNGQNKAPYKQRLVWKLSSRTLRVLRPINRFSSDLPTIEEGIPNALDDGLRSRTESISSEEEEDWPTSPIIPIFEQC
MAPPIT interaction score (CG12307): 0.375
MAPPIT interaction score (CG5151): 0.112
MAPPIT interaction score (Npl4): 3.83 (active)
MAPPIT interaction score (PAN3): 0.781
MAPPIT interaction score (Sxl): 1.86
MAPPIT interaction score (mxt): -0.277

B4: mRpL52 (protein)
chain: MLKITKICLASSATSTAQRSIALTAPRAIDQKWRAAKGLPENPNAFGPLTNLPDYTYLDGRPTPLGANQKRRLIKQQEIATRIVELSGELEFAKQRHERLKANAESEKQRLIRSKLKPKGHFLLKK
MAPPIT interaction score (CG12268): -0.169
MAPPIT interaction score (mub): 0.103

B5: osk (protein)
chain: MAAVTSEFPSKPISYTSTNTSAKTYYLKSVKKRVTTCFQQLRDKLQSSGSFRKSSSSCLNQIFVRSDFSACGERFRKIFKSARKTELPELWKVPLVAHELTSRQSSQQLQVVARLFSSTQISTKEITYNSNSNTSENNMTIIESNYISVREEYPDIDSEVRAILLSHAQNGITISSIKSEYRKLTGNPFPLHDNVTDFLLTIPNVTAECSESGKRIFNLKASLKNGHLLDMVLNQKERTSDYSSGAPSLENIPRAPPRYWKNPFKRRALSQLNTSPRTVPKITDEKTKDIATRPVSLHQMANEAAESNWCYQDNWKHLNNFYQQASVNAPKMPVPINIYSPDAPEEPINLAPPGHQPSCRTQSQKTEPTENRHLGIFVHPFNGMNIMKRRHEMTPTPTILTSGTYNDSLLTINSDYDAYLLDFPLMGDDFMLYLARMELKCRFRRHERVLQSGLCVSGLTINGARNRLKRVQLPEGTQIIVNIGSVDIMRGKPLVQIEHDFRLLIKEMHNMRLVPILTNLAPLGNYCHDKVLCDKIYRFNKFIRSECCHLKVIDIHSCLINERGVVRFDCFQASPRQVTGSKEPYLFWNKIGRQRVLQVIETSLEY
MAPPIT interaction score (CG12307): 2.35
MAPPIT interaction score (CG30324): 0.362
MAPPIT interaction score (en): 0.844

B6: Arr1 (protein)
chain: MVVNFKVFKKCSPNNMITLYMNRRDFVDSVTQVEPIDGIIVLDDEYVRQNRKIFVQLVCNFRYGREDDEMIGLRFQKELTLVSQQVCPPQKQDIQLTKMQERLLKKLGSNAYPFVMQMPPSSPASVVLQQKASDESQPCGVQYFVKIFTGDSDCDRSHRRSTINLGIRKVQYAPTKQGIQPCTVVRKDFLLSPGELELEVTLDKQLYHHGEKISVNICVRNNSNKVVKKIKAMVQQGVDVVLFQNGQFRNTIAFMETSEGCPLNPGSSLQKVMYLVPTLVANCDRAGIAVEGDIKRKDTALASTTLIASQDARDAFGIIVSYAVKVKLFLGALGGELCAELPFILMHPKPSRKAQLEAEGSIEA
MAPPIT interaction score (CG12155): 0.0379
MAPPIT interaction score (Ravus): 0.0915

B7: Edg78E (protein)
chain: MYKYLFCLALIGCACADNINKDAQIRSFQNDATDAEGNYQYAYETSNGIQIQEAGNANGARGAVAYVSPEGEHISLTYTADEEGYHPVGDHLPTPPPVPAYVLRALEYIRTHPPAPAQKEQQ
MAPPIT interaction score (CG12112): 2.76 (active)

B8: Cdlc2 (protein)
chain: MSDRKAVIKNADMSEEMQQDAVDCATQALEKYNIEKDIAAFIKKEFDKKYNPTWHCIVGRNFGSYVTHETRHFIYFYLGQVAILLFKSG
MAPPIT interaction score (CG11983): 4.18 (active)
